Neddylation inh: inhibitors of human cullin neddylation. 0.58% of 360,000 active. AID 651699. TR-FRET cullin neddylation, biochemical. inhibition, % at 25 µM. P61081+Q13564; in the data active = inhibition above about 36%
ATG4B inh: inhibitors of human ATG4B cysteine protease; 0.51% of 340,000 active; inhibition, % at 8.33 µM; ATG4B cleavage of LC3-PLA2, NBD-HPC fluorescence, 1 h; Q9Y4P1; in the data active = inhibition above about 40%
SUMO1-SIM PPI: modulators of human SUMO1-mediated protein-protein interactions. AID 602429. P63165. 0.33% of 360,000 active. SUMO1 binding to a labelled peptide, TR-FRET, 1 h. inhibition, % at 20 µM; in the data active = inhibition above about 37%
Rin1 Abl inh: inhibitors of human Rin1-Abl protein interaction | AID 588664 | TR-FRET Rin1/Abl binding, biochemical | 0.4% of 360,000 active | inhibition, % at 7.35 µM; in the data active = inhibition above about 5%, passing the limit was not always enough
* = called active by the depositor; . = not tested or not shown. Hits are enriched below; roughly 1.7% of the tested compounds scored in any of these assays.

SMILES | Neddylation inh | ATG4B inh | SUMO1-SIM PPI | Rin1 Abl inh
CCOC(=O)Cn1nnnc1C(CC)N(Cc1cccs1)Cc1cc2cc(C)ccc2[nH]c1=O (centres undefined) | -1 | -16 | 3 | -1
COc1cc(NC(=O)Cn2c(=O)n(CC3CCCO3)c(=O)c3cc(OC)c(OC)cc32)cc(OC)c1 (centres undefined) | 16 | 5 | 7 | 1
C[C@@H]1CCCCO[C@@H](CN(C)S(=O)(=O)c2ccccc2)[C@@H](C)CN([C@H](C)CO)C(=O)c2cc(N(C)C)ccc2O1 | 22 | . | 5 | -2
COc1ccc(-c2cc(C(=O)N3CC(C)CC(C)C3)c3ccccc3n2)cc1OC (centres undefined) | 57* | 9 | -8 | 3
CCOC(=O)/C(O)=C(\C#N)c1nc2ccccc2[nH]1 | 50* | 3 | 2 | -1
CNC(=S)N/N=C/c1ccc(-c2ccc(Cl)c([N+](=O)[O-])c2)o1 | -22 | -10 | -9 | -2
Fc1ccc(C2=Nc3cccc4cccc(c34)N2)cc1 | -4 | 20 | -3 | 3
COC(=O)c1ccccc1NC(=O)CN1CCC(n2nnc3cc(F)ccc32)CC1 | 0 | -15 | -2 | 1
CN(C)c1ccc(/C=N/NC(=O)c2ccc3c(c2)OCCO3)cc1 | 61* | -7 | -17 | -3
Cn1nc(CC(=O)NCc2ccc(F)cc2)c2ccccc2c1=O | -1 | 3 | 46* | 0
CCCCCCC(=O)Nc1nc(C)c(-c2csc(Nc3cc(Cl)ccc3C)n2)s1 | -24 | -2 | 87* | 4
COc1ccc(C(Nc2ccccn2)c2oc(CO)cc(=O)c2O)cc1 (centres undefined) | 2 | 5 | 0 | 7.4*
Cc1cc([N+](=O)[O-])nn1CCCC(=O)Nc1ccc2c(c1)OCO2 | -18 | 0 | -4 | 4
C/C(=N\Nc1cc(C)nc(-c2ccccc2O)n1)c1ccccc1 | . | -5 | 2 | 1
c1ccc(-c2nc3cc4ccccc4cc3[nH]2)nc1 | 44* | -8 | -18 | 0
COc1ccc(Cl)cc1Nc1nc(-c2sc(NC(=O)C(C)(C)C)nc2C)cs1 | -25 | -26 | 87* | 0
C=C(C)C(=O)Nc1cccc(C2=NOC3(C2)C[C@@H](C(N)=O)N(C(=O)/C=C/C=C/C)C3)c1 (some centres undefined) | -5 | -12 | 105* | 4
CCOc1ccc(C(=O)COC(=O)Cc2n[nH]c(=O)c3ccccc23)cc1 | -162 | -8 | 48* | 1
Nc1cccc2cc(S(=O)(=O)O)ccc12 | 46* | -1 | 25 | 1
Cc1ccc(C(C[N+](=O)[O-])c2c(-c3ccccc3O)[nH][nH]c2=O)cc1 (centres undefined) | 40* | 0 | 6 | 0
CNC(CC(C)C)C(=O)NC1C(=O)NC(CC(N)=O)C(=O)NC2C(=O)NC3C(=O)NC(C(=O)NC(C(=O)O)c4cc(O)cc(O)c4-c4cc3ccc4O)C(O)c3ccc(c(Cl)c3)Oc3cc2cc(c3OC2OC(CO)C(O)C(O)C2OC2CC(C)(N)C(O)C(C)O2)Oc2ccc(cc2Cl)C1O (centres undefined) | -4 | 1 | 51* | -2
CC1(C)CC[C@]2(C(=O)n3ccnc3)CC[C@]3(C)[C@H](C(=O)C=C4[C@@]5(C)C=C(C#N)C(=O)C(C)(C)[C@@H]5CC[C@]43C)[C@@H]2C1 | -10 | 9 | 44* | 4
COc1ccc(/C=N/NC(=O)c2nc(-c3ccccc3)n(-c3ccccc3)n2)c(O)c1 | 48* | -2 | 11 | -1
CC(C)C[C@@H](CNCC(=O)[C@H](CC(=O)O)NC(=O)c1[nH]cnc1C(=O)N[C@H](CN)CC(C)C)NC(=O)c1nc[nH]c1C(=O)N[C@@H](Cc1ccccc1)C(=O)O | -15 | 2 | 48* | 1
Fc1ccc(Nc2nc(-c3ccncc3)nc3ccccc23)cc1F | 34 | 1 | 19 | -3
SMILES | Neddylation inh | ATG4B inh | SUMO1-SIM PPI | Rin1 Abl inh
CCOC(=O)c1ccccc1NC(=O)CN1CCC(n2nnc3cc(C(F)(F)F)ccc32)CC1 | -6 | 6 | 61* | -1
CCOc1cccc(CNCCO)c1OCc1ccc(Cl)cc1Cl | -1 | -5 | -2 | -3
Nc1c(C(=O)Nc2ccc(Cl)cc2)oc2ccccc12 | 44* | 1 | -12 | 1
COC(=O)[C@]12CCCCC=C1N(Cc1ccccc1)C(=O)[C@H](CC(=O)N1CCSCC1)C2 | 0 | . | 4 | .
CCCCNC(=O)c1nc(C2CCN(S(=O)(=O)c3ccc(OC(F)(F)F)cc3)CC2)oc1-c1ccccc1 | 37 | . | 1 | .
COc1ccccc1NC(=O)c1ccc(N)cc1 | 1 | -2 | 1 | -3
O=S1(=O)CC(N2CCN(Cc3ccccc3F)CC2)CN1Cc1cn(Cc2cccc(Cl)c2)nn1 (centres undefined) | -4 | . | 0 | .
Cc1ccc(NC(=O)c2cc(=O)c3ccccc3o2)cc1 | 0 | -1 | -17 | -1
O=C1C(NS(=O)(=O)c2cccs2)=C(N2CCN(c3cccc(C(F)(F)F)c3)CC2)C(=O)c2ccccc21 | -28 | 64* | -16 | -4
Cc1nc2ccc(S(=O)(=O)NCC(=O)NCCN3CCCCCC3)cc2s1 | 6 | 5 | 46* | -3
COC(=O)c1ccccc1NC1=C/C(=N\S(=O)(=O)c2ccc(C(=O)O)cc2)c2ccccc2C1=O | -54 | 28 | 103* | -1
CC(C)C(=O)N[C@H]1CCC2C3CC=C4C[C@@H](O)CC[C@]4(C)C3CC[C@@]21C (some centres undefined) | -2 | -3 | 7 | 5
CCN(CC)c1ccc(/C=N/NC(=O)c2ccc3nc[nH]c3c2)c(O)c1 | 38* | -10 | -8 | -6
COC1=CC(=O)c2nc(Cl)ccc2C1=O | -24 | . | 45* | 13
CC(NS(=O)(=O)c1ccc2[nH]c(=O)[nH]c2c1)c1ccc(F)cc1 (centres undefined) | 6 | . | -1 | -1
CCCc1ccc(C(O)c2ncc(-c3ccccc3)[nH]2)cc1 (centres undefined) | 2 | . | 2 | 3
CC1CCN(C(=S)NC(=O)c2ccc(C(C)(C)C)cc2)CC1 | 2 | 7 | 45* | -2
CC1(C(=O)NS(=O)(=O)c2cccc(C#N)c2)CCN1C(=O)c1cccc2ccccc12 (centres undefined) | 6 | . | 2 | -5
COc1cc(NC(=O)[C@H]2O[C@@H](n3cnc4c(N)ncnc43)[C@H](O)[C@@H]2O)cc(OC)c1OC | 1 | . | 3 | 4
CC(C)(C)C(=O)c1c(N)[nH]c(C(=O)c2ccccc2)c1-c1ccc(C(F)(F)F)cc1 | -5 | . | 4 | .
Cc1c(N=Cc2cc(Br)cc(Br)c2O)cccc1C(=O)O | 32 | 46* | -5 | 0
CN(C)CCN(C)C1CN(Cc2ccccc2)S(=O)(=O)C1 (centres undefined) | 2 | . | -1 | 1
N#Cc1sc2nc(-c3ccccc3)cc(-c3ccco3)c2c1N | 37 | 17 | 64* | -2
CC(C)c1ccc2oc(-c3ccc(NC(=O)c4ncn[nH]4)cc3)nc2c1 | . | -4 | 47* | .
CCN(CC)c1nc(C=Cc2ccc(N(C)C)cc2)c2nccnc2n1 | -51 | . | -19 | -6
SMILES | Neddylation inh | ATG4B inh | SUMO1-SIM PPI | Rin1 Abl inh
N=C1/C(=C\c2ccc(SCc3ccco3)o2)C(=O)N=C2SC=NN12 | -61 | 11 | 43* | 1
CCN(CC)C(=O)C1=C(C)N(CCC2=CCCCC2)C(=O)C(CC(=O)NCCCCc2ccccc2)C1 (centres undefined) | 11 | . | 6 | -2
COc1ccc([C@H]2N[C@]3(CCCN(Cc4ccc(F)cc4)C3=O)[C@H]3C(=O)N(C)C(=O)[C@@H]23)cc1 | 5 | . | 2 | -2
CCOC(=O)c1ccc(N2C(=O)c3n[nH]c(C)c3C2c2ccccn2)cc1 (centres undefined) | 5 | -6 | 41* | 2
CC(C(N)=O)N1c2cccc3cccc(c23)S1(=O)=O (centres undefined) | 30 | 18 | -6 | -4
Cc1cccc(NC(=O)Cn2nc(-c3ccco3)ccc2=O)c1C | 43* | 4 | -15 | 4
CCOc1cccc(CNc2ccc(O)cc2)c1OCc1ccccc1Cl | -11 | 22 | 44* | -2
Cc1cc(C)c(C(=O)COC(=O)c2cccc(S(=O)(=O)N3CCOCC3)c2)cc1C | -2 | . | 4 | 0
